# System: PPARg:RXRa DBDmut IVT, anti-RXR (DBD mutation: RXRa K156A/R161A, NR concentration 270 nM, RXRa partner concentration 90 nM)
# Experiment: PBM binding z-score (relative to random genomic background probes); higher = stronger binding; sequences stand for … in GC…GCGATTGACAGCGTAGAATGAAGG
# Outline: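 Ligand-free nuclear receptor dimers were applied to custom Agilent 4×180K protein-binding microarrays whose double-stranded probes carried direct-repeat seeds, single-nucleotide variants, half-site ablations and random human genomic background sequences in 34-nt variable regions. Incubation lasted 1 h. Binding z-scores were computed against the random background probes from regression-normalized fluorescence.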
row,Sequence,PBM binding z-score
1,TGTCAAAGTTCAAAGGTAATGTAAGTATCCACAC,0.141
2,GCTTGTAGATCTAGGTTAAGAAAGACTAAGCTAA,3.21
3,TCTAGTTGGTCACGGAGGTCACATACGACGGGTA,2.69
4,TGAATGAGGTTAAAGATCAGCGAACGTGGCGTCG,2.09
5,TCTTGTACATCAATAGAGGTTAAGAAAGTGCGCT,1.8
6,GGAACGCGGGCAAGTTGATAGCAGAGTTTGATGG,-0.223
7,AGTCAAAGTTCAGGACGAGGTAACGGAAAGCACG,-0.203
8,ACAGACAGGTGAGAGAAGGTAACTCAGCTGGACG,0.676
9,TCATATAGGTAAATGCTAGGGGAAAGTCCGATCT,4.25
10,CCTTACGGGTCACTCCAGGTTATTGCATCGGAGT,2.64
11,GCAGACAGGAGAAACGCAGGTAACTCAGGGTGGC,-0.542
12,CCGAGTACGTTATGGGGCATTCAGGCAACGGTGA,0.389
13,TCGAGTAGGCTAGTCGGGGCATTCAGCCAACATA,0.821
14,CCAGACAGGTGAAAGGTAACTCAGTCTGGTACGC,2.07
15,CTCGAAAGGTCGGTTGAGGTGAGGATACGGATAA,-0.21
16,TTACCAAGGTGAAGGTAGTTGATCCCTCTGTAGA,2.05
17,CCGACCGGGGCATAAGGTTACCATAAGCCAGCCC,0.165
18,CATACAGGGTCAGCTCGGCCAGAGTAGGGACGGC,0.771
19,ACTTGTTGGTCAGCTGAGGTCACACACAATTCGG,1.72
20,CCTGCTAGGTAATGGTCAGCTAATCTACAGTATG,1.12

row,Sequence,PBM binding z-score
1,CGTCCAGGGTCATAGGAGGTCAGTGAAGACAGAT,1.75
2,CCTTACGGTTCACTCCAGGTTATAGCATCGGAGT,0.278
3,AGTCAGAGTTCAGGACGAGGTAACGTAAAGCACG,-0.749
4,TCAGACAGGCGAAGGTAACTCAGGTACGCAGTCG,1.62
5,CGCCCAAGGTCAGAGAGGTCAGTGAATGCCGAGT,2.95
6,GCATATAGGTAATACAAAGTGAAAGTCCGATTGT,4.28
7,CGAACTAGATCATCCAGGACAGTGAATACATTGA,2.02
8,CTACCAAGGTGAACAAGGTGGTTGATTACTATTC,2.63
9,ACATACGGGTCAACGAGGTTATAGCACGCGTATA,3.32
10,CGTCCAAGGTCAAGGTCAGTAAAAGAGACTCGAA,3.53
11,GCGACTGGGGCATCAGCAGGTAACCATAACTTAA,3.85
12,ATATGTAGATTAGCTGGGGTCATTCAGACTAGGC,1.08
13,ACTAGTTGGTCAGCTGAGGTCCCACACAATTCGG,0.847
14,AGAGTGAGGTTATACGTAGATCAGGGAAGAAAGT,0.49
15,GCTAGCAGGCCATTTGGGGCACTCAATGACGGGC,1.12
16,GCTAGTTGGTCAGGAAAAGGTCACACACCGGTCG,0.896
17,CCGACTGGGGCATAAGGTTACCACAAGCCAGCCC,2.87
18,ACTAGTTGGTCAGCAGAGGTCACACACAATTCGG,1.92
19,TCTTGTAGATCAAAGGTTAAAAAAGCCGAAGCCT,2.16
20,CCGACTGGTGCATAAGGTTACCATAAGCCAGCCC,-0.572

# — the supplement of paper PMC6555819
